Experimental data from PubChem BioAssay AID590 (National Center for Advancing Translational Sciences (NCATS), 2007).
Out of some 59,000 compounds screened, about 6,500 (11%) were called active. Roughly 15% stayed inconclusive and do not appear here. Rule as the data show it: active = max dye-equivalent concentration above about 10 nM; inconclusive = mostly about 1.1 nM to 9.6 nM; inactive = weaker than that. The full list was thinned out, with actives kept by preference.

test: qHTS Assay for Spectroscopic Profiling in A350 Spectral Region; settings: Compound autofluorescence, 340/450 nm, Alexa 350 dye-equivalents; active compounds read high

Max dye-equivalent concentration, inactive:
CCOC(=O)Cc1csc(NC(=O)C(C)(C)C)n1
O=c1[nH]c(CSc2ncc(-c3ccc(F)cc3)n2Cc2ccco2)nc2ccccc12
O=C(CCCN1C(=O)C2C3C=CC(C3)C2C1=O)N1CCN(c2ccccc2)CC1 (stereo not drawn)
N=C(CC(=O)Nc1ccccn1)c1ccccc1
COc1ccc(CC(=O)Nc2nc3n(n2)C(c2ccccc2)CC(=O)N3)cc1OC (stereo not drawn)
COc1ccc(C[C@H](N)C(=O)N[C@@H]2[C@H](O)[C@H](n3cnc4c(N(C)C)ncnc43)O[C@@H]2CO)cc1
O=C(CCN1C(=O)c2ccncc2C1=O)Nc1ccc2c(c1)OCCO2
O=C(Oc1ccc2c(c1)CCC2)N1CCOCC1
CC(C)CNC(=O)c1cc(-c2ccc(Br)cc2)on1
O=C(NC12CC3CC(CC(C3)C1)C2)N1CCCC(CO)C1 (stereo not drawn)
Cc1cc2c(cc1C)NC1=C(N2)O[C@H](c2c[nH]c3ccc(COc4ccccc4)cc23)C1=O
CSc1cccc(NC(=O)CSc2ccccc2)c1
O=C(O)c1ccc(-n2cccc2)cc1O
O=C(OCc1cc2ccccc2[nH]c1=O)c1cccnc1
Cc1ccc(-c2noc(-c3ccccc3C(=O)NCC3CCCO3)n2)cc1 (stereo not drawn)
Fc1ccc2nc(N3CCCCC3)sc2c1
CSCCC(Nc1nc2ccccc2s1)C(=O)O (stereo not drawn)
Cc1ccnc(SCCn2c(Br)nc3c2c(=O)[nH]c(=O)n3C)n1
Cc1cc(C)cc(NC(=O)N2CCC(NC(=O)c3ccc(F)cc3)CC2)c1
COc1ccccc1NC(=O)C1=C(C)Nc2ncnn2C1c1ccc(C)o1 (stereo not drawn)
CCOC(=O)c1ccc(CS(=O)c2ccc(Cl)cc2)o1 (stereo not drawn)
O=C(COc1ccc(S(=O)(=O)NCCc2ccccc2)cc1)N1CCCC1
CSCCC1NC2(C(=O)Nc3ccc(Cl)cc32)[C@@H]2C(=O)N(C3CCCC3)C(=O)[C@H]12 (stereo partly drawn)
Brc1ccc(Nc2c3c(nc4ncnn24)CCC3)cc1
N#CCSc1nc2ccccc2c(=O)n1-c1ccccc1
O=C(c1ccco1)N1CCC[C@@]2(CCN(Cc3nccs3)C2)C1
COc1cc(Cl)c(C)cc1NC(=O)CSc1nnc(-c2cccnc2)n1Cc1ccco1
CC1(C)C2CCC1(C)C(OC(=O)CCn1ccnc1)C2 (stereo not drawn)
CCCCCN(C(=O)NC(=O)Nc1ccccc1OC)S(C)(=O)=O
O=C(O)c1nn(-c2ccc(Cl)cc2)c2c1C(=O)c1ccccc1C2=O
O=C(C1CCN(S(=O)(=O)c2cccs2)CC1)N1CCCCCC1
CCCCC(=O)Nc1ccc(C(=O)NCCCn2ccnc2)cc1
O=S1(=O)CCN2C(=N1)SC1=C2CCN(Cc2ccccc2)C1
CC(C)C(c1nnnn1CCc1ccccc1)N1CCN(C(=O)c2ccco2)CC1 (stereo not drawn)
Cn1nnc2cc(C(=O)NCCC3=CCCCC3)ccc21
CC(=O)O[C@]1(C(C)=O)CC[C@@H]2[C@@H]3C=C(C)C4=CC(=O)CC[C@@]4(C)[C@H]3CC[C@]21C
Cc1cc(C)n(-c2ccc(Cl)c(C(=O)O)n2)n1
Cc1cc(NC(=O)COC(=O)c2ccc(F)c(S(=O)(=O)N3CCOCC3)c2)no1
CCC(=O)Nc1sc(C(=O)N2CCCCC2)c(C)c1C#N
CC(C)(C)c1cc(C(=O)NCc2cccnc2)ccn1
CC1=C(C(=O)OC2CCCCC2)C(c2cccnc2)n2ncnc2N1 (stereo not drawn)
CCCn1c(SCC(N)=O)nnc1C(C)C
O=C(NCC12CC3CC(C1)CC(CNC(=O)N1CCCC1)(C3)C2)N1CCCC1

Max dye-equivalent concentration, active:
CCNc1ncc2nc(CCc3ccccc3)c(=O)n(-c3ccc(OC)cc3)c2n1 15 nM
CC(=O)OC(C)C[N+](C)(C)C (stereo not drawn) 570 nM
CC1(C)CC(=O)c2cc(OCC(=O)NCC3CCCO3)ccc2O1 (stereo not drawn) 1600 nM
Cc1ccc(C(=O)CS(C)(=O)=O)cc1 19 nM
Cc1nc2c(c(=O)n1Cc1ccco1)c1nc3ccccc3nc1n2Cc1ccccc1 110 nM
O=C1NC(c2ccncc2)Nc2sc3c(c21)CCCC3 (stereo not drawn) 58 nM
COCCCNC(=O)CSc1nc2ccc(N3CCOCC3)cc2c(=O)n1CCc1ccccc1 69 nM
Cn1c(-c2ccco2)nc2cc3ccccc3cc21 1100 nM
CCNc1ncc2ncc(=O)n(CCc3ccccc3)c2n1 89 nM
CCn1c2c(c3ccc(OC)cc31)CCCC2=O 11 nM
